PKD1 inh: PKD1 (human) kinase inhibition. Q15139. 200,000 compounds, 0.056% hits. PKD1 kinase fluorescence polarization assay. AID 797. inhibition, % (test concentration not listed); in the data active = inhibition above about 50%
Hsp70 activator: switches on Hsp70 transcription; 200,000 compounds, 0.04% hits; HeLa Hsp70 promoter luciferase reporter, luminescence; scaled: vehicle 0, proteasome-inhibitor control 100%; AID 1203; activation, % at 10 µM;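 active = activation above the mean across all tested compounds plus 3 SD, cutoff set per campaign, cut at about 5.5% in these data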;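 note: 100% = MG132 at 30 µM as the positive control and 0% = DMSO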
Wee1 degr inh: human Wee1 degradation inhibition, primary screen; 220,000 compounds, 1.2% hits; HeLa Luc-Wee1K328M stability, luciferase luminescence; 100% = proteasome inhibitor MG132 effect; P30291; reporter increase, % at 5 µM;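 active = activation above the mean of all tested compounds plus 3 SD, set per screening run, cut at about 8.8% in these data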;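 note: cells exposed to compound for 20 h before luminescence read; 0% = DMSO alone and 100% = MG132 at 30 µM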
Arbovirus anti: arbovirus infection inhibition. arbovirus infection cell-based antiviral screen. inhibition, % at 10 µM. 200,000 compounds, 0.37% hits. AID 1251; in the data active = inhibition above about 30%
Efa HMGR inh: blocks class II HMG-CoA reductase of Enterococcus faecalis. 190,000 compounds, 0.41% hits. AID 1066. inhibition, % at 10 µM. purified E. faecalis HMGR, NADPH absorbance 340 nm kinetic;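 active = inhibition above a set limit, the median over all tested compounds plus 3 SD, cut at about 9.5% in these data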;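 note: enzyme runs in reverse so mevalonate oxidation gives rising NADPH absorbance; 0% = complete reaction with DMSO and 100% = background rate lacking mevalonate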
Active calls of the source: *; x = not tested or not shown. Only some compounds are listed: those with a hit (about 2% of all), similar ones and a draw of the others.

SMILES | PKD1 inh | Hsp70 activator | Wee1 degr inh | Arbovirus anti | Efa HMGR inh
COc1ccc(-c2cc(-n3c(C(F)(F)F)nc4ccccc43)n(CCC#N)n2)cc1 | 23.1 | -0.1 | -0.9 | 2.9 | 12.9*
CN(/N=C/c1ccncc1)C1=NS(=O)(=O)c2ccccc21 | -4.3 | -0.1 | -0.5 | 5.6 | -1.6
NS(=O)(=O)c1ccc(NC(=O)COC(=O)C2CC(=O)N(Cc3ccccc3)C2)cc1 (configuration not stated) | -0.7 | 0.2 | -1.3 | 14.4 | 10.6*
COc1cccc(C(=O)Nc2nc(-c3ccncc3)cs2)c1 | -3.2 | -0.1 | 2.7 | 4.3 | -3.0
CCN(CC)c1ccc(NC(=O)CCCCCN2C(=O)c3ccccc3C2=O)cc1 | 5.6 | 0.0 | 11.4* | -2.9 | -4.7
COc1cc(/C=C/c2nnc3c4ccccc4ncn23)cc(OC)c1OC | 1.2 | -0.3 | 1.8 | 17.3 | -8.2
O=C(N/N=C/c1cc(Br)cs1)c1ccc2c(c1)OCCO2 | x | x | 5.4 | x | x
CCOC(=O)C1(CCCc2ccccc2)CCN(C(=O)CCC2=NNC(=O)CC2)CC1 | -0.3 | -0.3 | 10.8* | 0.3 | -1.9
O=C1OCCN1C(=O)[C@H]1[C@H](c2ccc([N+](=O)[O-])cc2)C(c2cccc(Cl)c2)=NN1c1ccccc1 | 5.6 | -0.3 | 10.1* | -5.7 | -9.3
O=C(NCCc1csc(-c2ccc(C(F)(F)F)cc2)n1)c1cccs1 | 14.8 | -0.1 | 3.1 | 10.4 | -11.3
O=C(c1ccc(Cl)cc1)C1C2C(=O)N(c3ccccc3)C(=O)C2C2CCCN21 (configuration not stated) | 1.5 | 0.0 | -0.1 | 1.2 | -7.3
CCc1nnc(NC(=O)CSc2nc(-c3ccccc3)cc(-c3ccc(OC)cc3)c2C#N)s1 | 0.7 | -0.2 | 2.4 | -18.2 | -9.6
O=C1OCCN1C(=O)[C@H]1[C@H](c2ccc(F)cc2)C(c2ccc(F)cc2)=NN1c1ccccc1 | -6.5 | -0.3 | -0.4 | -20.6 | -6.5
Cc1ccccc1C(=O)NNC(=S)NC(=O)COc1ccccc1 | -7.9 | 0.4 | -2.8 | -24.9 | -2.7
Cc1noc(C)c1COc1ccc(CC(=O)NCc2ccccc2)cc1 | 4.5 | 0.6 | 9.3* | -5.0 | -10.0
CCOc1ccc(-n2c(=S)sc3c(=O)[nH]c(SCC(=O)NC(C)CC)nc32)cc1 (configuration not stated) | 3.7 | -0.2 | -1.2 | 7.1 | 1.2
COc1cc(SC)ccc1C(=O)NCCOc1ccc(F)cc1 | 3.1 | 0.1 | 10.1* | -1.2 | 2.2
O=C(/C=C\c1ccc(-c2ccccc2)o1)c1ccccc1 | -6.7 | -0.3 | 8.8* | 5.1 | 0.2
Oc1ccccc1-c1nc(/C=C/c2ccccc2)nn1-c1ccccc1 | -9.0 | 0.1 | 9.6* | 10.6 | -4.1
O=C(c1ccc([N+](=O)[O-])cc1[N+](=O)[O-])N1CCCC1 | -4.0 | -0.1 | 0.1 | -7.2 | -0.4
CCCC(CCC)c1nc2ccncc2[nH]1 | -4.4 | 0.1 | 8.2 | 3.5 | -3.3
NC(=O)C1CCN(Cc2nc(-c3cccs3)no2)CC1 | x | x | -1.0 | x | x
COc1ccc(CC(=O)NCc2n[nH]c(=S)n2-c2ccccc2OC)cc1 | -3.2 | 0.2 | 1.6 | -6.4 | 0.5
Cc1ccc2nc(-c3sc4nc(C)ccc4c3N)[nH]c2c1 | 4.1 | -0.2 | 1.0 | -0.9 | 26.4*
Cc1cc(/C=C2/SC(=O)NC2=O)c(C)n1-c1ccc(N2CCOCC2)cc1 | -13.0 | -0.1 | -3.0 | 9.3 | -2.9
SMILES | PKD1 inh | Hsp70 activator | Wee1 degr inh | Arbovirus anti | Efa HMGR inh
CCC1=NN2C(=N)/C(=C\c3ccc(SCc4ccco4)o3)C(=O)N=C2S1 | -8.2 | -0.1 | 5.8 | 62.2* | 1.0
COc1cc(S(=O)(=O)N2CCC(c3nc4ccccc4s3)CC2)ccc1S(=O)(=O)NC1CCCC1 | 0.1 | -0.2 | 0.6 | 7.5 | 13.9*
CCc1cccc(NC(=O)CCCSc2nc3ccccc3[nH]2)c1 | 5.3 | 0.0 | -1.9 | -20.9 | -3.7
Cc1noc(C)c1COc1ccc(CC(=O)NC2CCCCCC2)cc1 | -4.4 | -0.2 | -2.7 | -5.2 | -0.3
O=C(NN1S(=O)(=O)c2ccccc2S1(=O)=O)c1ccc(Br)cc1 | -9.7 | -0.2 | -3.1 | 23.0 | 16.1*
Cc1cccc(NC(=O)CSc2nnc(Cc3ccccc3)o2)c1 | -3.4 | -0.1 | -2.6 | -0.5 | -6.1
O=S(=O)(Cc1ccccc1Cl)NCCOc1ccccc1 | -6.4 | -0.3 | 9.0* | -3.6 | -1.7
COc1cc(NC(=O)Cc2cccs2)c(C(=O)O)cc1OC | 0.8 | -0.3 | -0.4 | -2.3 | 0.2
CCc1cccc(CC)c1NC(=O)CSc1nnc(CCC(=O)O)c(=O)[nH]1 | -3.1 | -0.1 | 9.5* | 2.2 | -4.2
COc1ccc(-c2nnc(-c3cc(OC)c(OC)c(OC)c3)o2)cc1OC | 2.5 | 0.1 | -1.7 | 38.1* | -3.8
COc1ccc(OCC(=O)Nc2ccc3c(c2)nc(CCN2CCOCC2)n3C)cc1 | 0.2 | -0.2 | 9.1* | -1.7 | -0.7
O=C(NCc1ccc2c(c1)OCO2)C1CC(c2ccc(Cl)cc2)=NO1 (configuration not stated) | -1.1 | 0.1 | 8.8* | -10.5 | 1.7
CC(=O)N=c1c(C#N)cc2c(=O)n3cccc(C)c3nc2n1Cc1ccco1 | x | x | 9.1* | x | x
COc1ccc(/C=N/NC(=O)c2cc(C(C)(C)C)[nH]n2)cc1COc1ccc(F)cc1F | -6.0 | 0.1 | 4.5 | -6.5 | 2.9
CCn1c2ccccc2c2cc(N=C3SC(CC(=O)Nc4ccccc4OC)C(=O)N3C)ccc21 (configuration not stated) | 7.7 | -0.1 | -0.2 | -2.0 | 5.1
CC(C)C(=O)OC/C(O)=C(\C#N)c1nc2ccccc2[nH]1 | -0.7 | -0.3 | 6.5 | 6.0 | 0.3
COc1cc(-c2noc(CCCC(=O)Nc3ccc(C(N)=O)cc3)n2)cc(OC)c1OC | x | x | 10.5* | x | x
CC(C)NC(=O)NC(=O)COC(=O)c1ccc(F)cc1F | -1.8 | -0.4 | -2.6 | -2.4 | -12.0
O=C(CSc1nccc(=O)[nH]1)N1N=C2/C(=C/c3ccco3)CCCC2C1c1ccco1 (configuration not stated) | 1.2 | -0.4 | 0.6 | 49.5* | -4.7
Cc1ccn(CC(C)C(=O)O)n1 (configuration not stated) | -3.0 | 0.0 | 9.6* | 2.5 | 1.4
CCCC1=NN2C(=N)/C(=C\c3ccc(SCc4ccco4)o3)C(=O)N=C2S1 | 6.2 | -0.2 | -2.1 | 31.9* | -1.7
CCn1c(COc2ccc(OC)cc2)nc2ccccc21 | -3.4 | 0.0 | 8.8* | -6.6 | 2.0
CC(=O)OCC1=C(C(=O)O)N2C(=O)C(NC(=O)C(C)Cn3nc(C)c(Cl)c3C)C2SC1 (configuration not stated) | -4.8 | -0.1 | -2.5 | 4.2 | -6.1
CCc1nnc(NC(=O)C2CCC(CNc3c(N4CCC(C)CC4)c(=O)c3=O)CC2)s1 (configuration not stated) | x | x | 4.2 | x | x
Nc1nc(C(F)(F)F)cc(=O)n1N | 0.7 | -0.2 | -4.2 | 1.2 | 2.1
Cc1ccc2[nH]c(O)c(N=NC(=O)C(C)n3cnc4ccccc4c3=O)c2c1 (configuration not stated) | 2.8 | -0.2 | -2.9 | -1.1 | -2.5
